This passage reports Potency and outcome results from PubChem BioAssay (Tox21).

Test [1] is described as follows: qHTS assay for small molecules that induce genotoxicity in human embryonic kidney cells expressing luciferase-tagged ATAD5 (AID 651632). Further: nearly all actives have a fitted effect of over 15% in size. Further: potency means the concentration at half of the fitted maximal effect. Summed up: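 Test compounds were delivered by pin tool onto HEK293T reporter cells (2,000/well) expressing ATAD5 fused to luciferase. After 16 hr at 37C, 5% CO2, Amplite was added for 30 min at room temperature and luminescence was measured.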

The nature of test [2]: qHTS assay for small molecule agonists of the p53 signaling pathway - cell viability (AID 651633; calls by dose curve; further: nearly all actives have a fitted effect of over 30% in size; further: potency means the concentration at half of the fitted maximal effect). Summed up:
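p53RE-bla cells, seeded at 4,000 per well and rested 5 h at 37 C/5% CO2, received compounds in DMSO for 16 h at 37 C. CellTiter-Glo was then added, and luminescence was read after 30 min at room temperature to gauge cytotoxicity.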
On the technique in general: Quantitative high-throughput screening tests each substance at several concentrations.

The nature of test [3]: qHTS assay for small molecules that induce genotoxicity in human embryonic kidney cells expressing luciferase-tagged ATAD5 - cell viability (AID 651634; calls by dose curve; further: nearly all actives have a fitted effect of over 25% in size; further: potency means the concentration at half of the fitted maximal effect). Summed up:
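Quantitative high-throughput format. HEK293T cells expressing ATAD5 fused to luciferase were plated at 2,000 cells/well and treated 15.5 hr with compound versus DMSO. Viability was determined by fluorescent live-cell protease substrate, 30 min at 37C.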

Test [4] can be described thus: qHTS assay for small molecule disruptors of the mitochondrial membrane potential - cell viability (AID 720634; calls by dose curve; further: nearly all actives have a fitted effect of over 20% in size; further: potency means the concentration at half of the fitted maximal effect). The procedure, abridged: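 Same-well counter-screen: following the MMP dye addition, CellTiter-Glo was added to 1 hr compound-treated HepG2 cells and luminescence read after 30 min at room temperature.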
Test [5] can be described thus: qHTS assay for small molecule disruptors of the mitochondrial membrane potential (AID 720635). Further: potency means the concentration at half of the fitted maximal effect. Summed up: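 HepG2 cells (2,000/well) attached overnight at 37C, then took compound for 1 hr at 37C, 5% CO2. Mito-MPS dye was added for 30 min; fluorescence was read at 490/535 nm (monomers) and 540/590 nm (aggregates).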
The nature of test [6]: qHTS assay to test for compound auto fluorescence at 590 nm (red) in HepG2 cells (AID 720674). The procedure, abridged: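 Intrinsic compound fluorescence in the red window (Ex/Em 540/590 nm) is measured in attached HepG2 cells exposed for 1 hr, DMSO vehicle as baseline, benchmarked to Rose Bengal sodium.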
Test [7] can be described thus: qHTS assay to test for compound auto fluorescence at 535 nm (green) in HepG2 cells (AID 720675).
The nature of test [8]: qHTS assay to test for compound auto fluorescence at 460 nm (blue) in HEK293 cells (AID 720678). The procedure, abridged:
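HEK293 cells (2,000/well, medium with 10% dialyzed FBS) attached 4-5 hr, then exposed to compound overnight at 37C, 5% CO2. Blue fluorescence read at 405/460 nm, with triamterene as reference fluorophore.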

Test [9] in a line: qHTS assay to test for compound auto fluorescence at 535 nm (green) in HEK293 cells (AID 720680).
Test [10] can be described thus: qHTS assay to test for compound auto fluorescence at 460 nm (blue) in HEK293 cell free culture (AID 720681). Summed up: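 Test compounds were pinned into cell-free culture medium (DMEM with 10% FBS) and fluorescence was read directly at Ex/Em 405/460 nm. Signals were expressed as fluorescence equivalents of triamterene, with DMSO vehicle as control.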
A short description of test [11]: qHTS assay to test for compound auto fluorescence at 535 nm (green) in HEK293 cell free culture (AID 720682). Summed up:
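Read-out: 485/535 nm fluorescence intensity, calibrated against fluorescein. Medium only (DMEM + 10% FBS, no cells); test compound or DMSO vehicle added by pintool before plate reading.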

The nature of test [12]: qHTS assay to test for compound auto fluorescence at 590 nm (red) in HEK293 cell free culture (AID 720683). Summed up:
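Tox21 10K library compounds were pinned into cell-free DMEM with 10% FBS and fluorescence was read at excitation 540 nm. Activity is expressed as Rose Bengal sodium equivalency.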

The nature of test [13]: qHTS assay to test for compound auto fluorescence at 590 nm (red) in HepG2 cell free culture (AID 720684). The procedure, abridged:
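Ex 540 / Em 590 nm read of compound in cell-free MEM (10% FBS). Rose Bengal sodium reference.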

A short description of test [14]: qHTS assay to test for compound auto fluorescence at 460 nm (blue) in HepG2 cell free culture (AID 720685). The procedure, abridged: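 Cell-free plates of MEM plus 10% FBS received 23 nL compound or DMSO vehicle; blue-channel (405/460 nm) intensity scored against triamterene as reference fluorophore.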
The nature of test [15]: qHTS assay to test for compound auto fluorescence at 535 nm (green) in HepG2 cell free culture (AID 720686).
Test [16] in a line: qHTS assay to test for compound auto fluorescence at 460 nm (blue) in HepG2 cells (AID 720687). Summed up:
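Cells (2,000/well in MEM with 10% FBS) attached overnight at 37 C, then were exposed to compound or DMSO for 1 hr at 37 C, 5% CO2. Fluorescence read at Ex/Em 405/460 nm, expressed as triamterene-equivalent signal.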

A short description of test [17]: qHTS assay for small molecule agonists of the p53 signaling pathway (AID 651631; calls by dose curve; further: potency means the concentration at half of the fitted maximal effect; nearly all actives have a fitted effect of over 15% in size). Summed up: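 HCT-116 cells carrying a stable p53 response element–beta-lactamase reporter were plated, rested 5 h at 37 °C, then exposed to compound in DMSO for 16 h at 37 °C; reporter activity was read as FRET substrate fluorescence after 2 h at room temperature.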
Test [18] can be described thus: qHTS assay to test for compound auto fluorescence at 590 nm (red) in HEK293 cells (AID 720679). Summed up: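 HEK293 cells (2,000/well, 10% dialyzed FBS) attached 4-5 hr, then dosed with compound or DMSO and incubated overnight at 37C, 5% CO2. Red fluorescence read at 540/590 nm, Rose Bengal sodium as reference fluorophore.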
The target of test [19] is Glucocorticoid receptor (Homo sapiens) (UniProt P04150). The test is described as follows: qHTS assay to identify small molecule agonists of the glucocorticoid receptor (GR) signaling pathway (AID 720691; active means well fitted activation curve with a large enough effect in the signal ratio in the repeat runs, not every such curve was filed as active; the % refers to the signal ratio). Particulars: GR-bla HeLa, beta-lactamase reporter ratio, 18 h; activation: at 62.4 µM (top of the series). Summed up:
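A HeLa cervical cancer line expressing GR and a glucocorticoid response element-driven beta-lactamase gene is treated with compounds for 18 h; LiveBLAzer B/G FRET substrate is then applied and fluorescence read.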

Results filed as inconclusive are left out. Calls of active or inactive are those of the source. Unless noted, the call rests on the fitted dose curve; in most records, active means well fitted curve in the direction sought with a large enough effect in the repeat runs; inconclusive means weak or mixed curves; inactive means no such curve, though single readings can be large; an effect the other way counts as inactive or inconclusive.

Chain of Glucocorticoid receptor (Homo sapiens) (P04150 whole entry, looked up): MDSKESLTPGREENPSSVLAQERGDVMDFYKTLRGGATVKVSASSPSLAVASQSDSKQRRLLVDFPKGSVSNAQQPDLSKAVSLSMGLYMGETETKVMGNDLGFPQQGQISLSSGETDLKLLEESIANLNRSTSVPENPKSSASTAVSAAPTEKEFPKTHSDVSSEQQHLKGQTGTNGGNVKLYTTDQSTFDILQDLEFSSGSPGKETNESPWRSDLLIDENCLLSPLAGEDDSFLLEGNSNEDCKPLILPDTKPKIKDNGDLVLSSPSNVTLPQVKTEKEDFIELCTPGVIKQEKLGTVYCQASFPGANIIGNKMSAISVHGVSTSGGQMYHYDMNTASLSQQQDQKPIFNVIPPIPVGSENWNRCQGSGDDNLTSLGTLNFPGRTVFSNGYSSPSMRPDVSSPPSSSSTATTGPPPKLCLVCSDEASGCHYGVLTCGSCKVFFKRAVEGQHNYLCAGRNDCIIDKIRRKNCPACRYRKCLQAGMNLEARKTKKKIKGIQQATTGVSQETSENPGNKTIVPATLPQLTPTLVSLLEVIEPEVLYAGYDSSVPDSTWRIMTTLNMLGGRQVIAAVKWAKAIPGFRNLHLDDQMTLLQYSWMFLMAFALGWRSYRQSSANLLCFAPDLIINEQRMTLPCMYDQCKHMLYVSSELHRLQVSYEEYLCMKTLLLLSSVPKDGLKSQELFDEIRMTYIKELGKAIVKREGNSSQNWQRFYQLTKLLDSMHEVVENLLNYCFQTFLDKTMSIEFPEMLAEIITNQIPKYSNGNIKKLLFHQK

Take `CCc1cc(Cc2cc(CC)cc(C(C)(C)C)c2O)c(O)c(C(C)(C)C)c1`: the Potency entry in test [1], in test [4], in [6], in test [7], in [8] and in [10] was “inactive” throughout. Moreover, the Potency entry in test [12], in test [13], in test [14], in [15] and in test [16] was “inactive” in each case. Moreover, the Potency was 10.9 µM (active) in [2], 61.1 µM (active) in [3] and 0.864 µM (active) in [5]. The compound was classed as inactive in test [9] and in [11].

As for `Cc1ccc(-n2nc(C(C)(C)C)cc2NC(=O)Nc2ccc(OCCN3CCOCC3)c3ccccc23)cc1`, the Potency entry in test [1], in test [2], in test [3], in test [4], in test [6] and in test [7] was “inactive” each time. Further, the Potency entry in test [8], in test [10], in test [12], in test [13], in test [15] and in test [16] was “inactive” throughout. Further, in test [5], the Potency is 18.8 µM (active). The compound was called inactive in test [9] and in test [11].

With `CCCCCCCCCCn1cc[n+](CCCCCCCCCC)c1C`, the Potency entry in test [1], in [6], in [7], in test [8], in test [10] and in test [12] was “inactive” each time. Moreover, the Potency result in test [13], in [14], in test [15] and in test [16] was “inactive” each time. Besides, the Potency in [2] was 68.7 µM (active); in test [3], 68.7 µM (active); in [4] it was 54.5 µM (active); in test [5], 2.17 µM (active). For the same compound, the call in [9] and in test [11] was inactive.

`CCCCN1C(=O)[C@@H]([C@H](O)C2CCCCC2)NC(=O)C12CCN(Cc1ccc(Oc3ccc(C(=O)O)cc3)cc1)CC2`: the Potency in [17] was 54.5 µM (active). Moreover, the Potency entry in [2], in [4], in [6], in test [7], in test [8] and in test [18] was “inactive” throughout. Further, the Potency entry in [10], in test [12], in test [13], in test [14] and in test [16] was “inactive” throughout. The result in test [9] and in test [11] was inactive.

Take `O=S1(=O)CC(Cl)(Cl)C(Cl)(Cl)C1`: the Potency in [1] was 4.86 µM (active); in [2], 3.06 µM (active); in test [3] it was 24.3 µM (active); in [4], 15.4 µM (active); in test [5], 12.2 µM (active). Besides, the Potency entry in test [6], in [7], in test [8], in [18], in [10] and in [12] was “inactive” in each case. Also, the Potency entry in [13], in test [14], in test [15] and in test [16] was “inactive” throughout. Moreover, the call in test [9] and in [11] was inactive.

Turning to `Cc1cc(O)c(C(C)(C)C)cc1C(C)(C)C`, the Potency entry in test [1], in test [6], in test [7], in [8], in test [10] and in [12] was “inactive” throughout. The Potency result in test [13], in [15] and in [16] was “inactive” throughout. Further, the Potency in test [2] is 9.69 µM (active); in [3], 15.4 µM (active); in test [4], 15.4 µM (active); in [5], 0.969 µM (active). Besides, the outcome in [9] and in [11] was inactive.

On to `Cc1onc(-c2c(Cl)cccc2Cl)c1C(=O)N[C@@H]1C(=O)N2[C@@H]1SC(C)(C)[C@@H]2C(=O)O`, for which the Potency entry in test [1], in test [2], in test [3], in [4], in [5] and in [6] was “inactive” in each case. Also, the Potency entry in test [7], in test [8], in test [10], in test [12], in test [14] and in test [16] was “inactive” throughout. For the same compound, in test [19], the Potency result is “inactive”. Moreover, the compound was classed as inactive in test [9] and in test [11].

Take `CC[C@H]1O[C@]2(CC[C@@H]1C)C[C@@H]1C[C@@H](C/C=C(\C)C[C@@H](C)/C=C/C=C3\CO[C@@H]4[C@H](O)C(C)=C[C@@H](C(=O)O1)[C@]34O)O2`: the Potency entry in test [1], in [6], in test [8], in test [18], in [10] and in test [12] was “inactive” throughout. Also, the Potency entry in test [13], in test [14], in test [15] and in [16] was “inactive” throughout. The Potency is 12.1 µM (active) in test [2], 54 µM (active) in [3], 68 µM (active) in [4] and 21.5 µM (active) in [5]. Also, the result in [9] and in [11] was inactive.

In the case of `Cn1cc(C(=O)[C@@H]2CCc3nc[nH]c3C2)c2ccccc21`, the Potency entry in [1], in [2], in test [3], in [4], in test [5] and in test [6] was “inactive” throughout. For the same compound, the Potency entry in test [8], in test [18], in [10], in test [12], in test [14] and in test [16] was “inactive” throughout. Further, the Potency entry in test [19] was “inactive”. Also, the call in [9] and in test [11] was inactive.

With `CN(C)C(=O)C1(N2CCCCC2)CCN(CC[C@@]2(c3ccc(Cl)c(Cl)c3)CN(C(=O)c3ccccc3)CCO2)CC1`, the Potency entry in test [1], in test [6], in test [7], in [8], in test [18] and in test [12] was “inactive” in each case. The Potency result in test [13], in test [14] and in [16] was “inactive” each time. Further, the Potency in test [2] and in test [3] was 64.1 µM (active) each time. Also, the call in test [9] was inactive.
